# Compound activity deposited in PubChem BioAssay by Broad Institute.
# The full list was thinned out, with hits kept by preference.
# NOMO-1 viab = STK33 inhibitor candidate reducing NOMO-1 cell viability. NOMO-1 AML viability, CellTiter-Glo luminescence, 72 h. inhibition, % (test concentration not listed). hit rate 7.5% among 37,000. AID 2330; in the data active means inhibition above about 80%; inconclusive means no clear call, values can overlap the other calls
# STK33 kin inh = blocks human STK33 kinase activity; Q9BYT3; ADP-Glo luminescence, MBP substrate; inhibition, % at 12.5 µM; hit rate 0.44% among 27,000; AID 2322; in the data active means inhibition above about 20%; inconclusive means no clear call, values can overlap the other calls
# Target sequence (Q9BYT3 whole entry, looked up): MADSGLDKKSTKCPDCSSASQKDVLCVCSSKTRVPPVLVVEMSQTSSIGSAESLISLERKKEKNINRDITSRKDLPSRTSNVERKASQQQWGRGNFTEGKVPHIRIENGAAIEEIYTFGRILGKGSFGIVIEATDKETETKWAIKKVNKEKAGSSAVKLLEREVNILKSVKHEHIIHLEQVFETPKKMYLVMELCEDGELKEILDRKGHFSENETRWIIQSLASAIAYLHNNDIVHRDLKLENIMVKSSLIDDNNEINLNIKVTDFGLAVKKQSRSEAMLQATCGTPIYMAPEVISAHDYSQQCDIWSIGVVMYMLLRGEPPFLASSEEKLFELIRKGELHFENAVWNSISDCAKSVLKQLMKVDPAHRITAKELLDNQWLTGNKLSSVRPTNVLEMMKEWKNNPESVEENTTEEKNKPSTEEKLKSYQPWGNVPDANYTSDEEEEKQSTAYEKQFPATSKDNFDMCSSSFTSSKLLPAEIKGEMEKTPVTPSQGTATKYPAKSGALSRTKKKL
# PD-1 reverse act = activators reversing PD-1 mediated T-cell inhibition. primary human CD4 T cells, PD-L1 beads, CellTiter-Glo 96 h. activation, % (concentration not given with the values). 29,000 tested, under 10 active. AID 2316; call rule not given here;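 further: 0% = median vehicle wells and 100% = positive control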
# Numbers without * were called inactive; ? = inconclusive; / = not tested or not shown.
SMILES,NOMO-1 viab,STK33 kin inh,PD-1 reverse act
COc1cc(/C=C/C(=O)OCC[N+](C)(C)C)cc(OC)c1O,-10,-4,-2
C[C@H]1CN([C@@H](C)CO)C(=O)Cc2cc(NC(=O)Nc3ccccc3)ccc2O[C@H]1CN(C)Cc1ccccc1,65,-9,/
O=C(CSc1nc2cc3ccccc3cc2[nH]1)Nc1ccccc1Cl,108*,3,/
Cc1ccc(S(=O)(=O)N(C)C[C@H]2Oc3c(NC(=O)c4nc5ccccc5s4)cccc3C(=O)N([C@@H](C)CO)C[C@@H]2C)cc1,68,/,/
C/C(CCc1oc2ccccc2c1-c1ccc(C)o1)=N\O,108*,/,-1
CCOC(=O)C1=C(C)N(C(=O)Oc2ccccc2)C(SC)=NC1c1ccccc1 (stereo not given),72,-1,-8
CS(=O)(=O)N(CC(=O)Nc1ccc(F)cc1F)c1ccc2c(c1)OCCO2,12,-1,/
COc1cc2c(cc1-c1coc3c4c(ccc3c1=O)OC(C)(C)C=C4)OCO2,87*,-4,-1
Cc1ccc(S(=O)(=O)c2c(C)nn(C(C)(C)C)c2OC(=O)c2ccccc2C(F)(F)F)cc1,61,0,-3
C[C@H](CO)N1C[C@H](C)[C@H](CN(C)Cc2ccc(Oc3ccccc3)cc2)Oc2c(NC(=O)Nc3ccc4c(c3)OCO4)cccc2C1=O,116*,/,-3
CC(=O)C1C(=O)C2C3c4c[nH]c5cccc(c45)CC3C(C)(C)N2C1=O (stereo not given),10,-1,/
O=C(O)c1cccc(CN2CCN(c3ccccc3)CC2)c1,21,/,-1
COc1ccc(C)cc1NC(=O)C(=S)NCc1ccco1,25,-2,-2
C[C@@H]1CN([C@H](C)CO)C(=O)c2cc(NC(=O)Nc3ccccc3)ccc2O[C@@H]1CN(C)Cc1ccc(C(F)(F)F)cc1,58,-2,1
COc1cc2c(cc1OC)CN(C(=O)[C@H]1[C@@H]3C(=O)O[C@@H](c4ccccc4)[C@@H](c4ccccc4)N3[C@@H](c3ccc(OCCO)cc3)[C@]13C(=O)Nc1ccc(C#CC4=CCCCC4)cc13)CC2,/,22*,/
Cc1cc(Br)ccc1NCc1ccc2c(c1)OCO2,43,/,0
Cc1ccc(N(C(C)C(=O)Nc2cc(C)cc(C)c2)S(C)(=O)=O)cc1 (stereo not given),1,1,-1
C=C(C)Cn1c(SCc2nc3ccccc3[nH]2)nc2sc3c(c2c1=O)CCCC3,-11,0,-3
C[C@@H]1CN([C@@H](C)CO)C(=O)c2cccc(NC(=O)Nc3ccc(F)cc3)c2O[C@H]1CN(C)Cc1ccc2c(c1)OCO2,113*,/,-7
C[C@@H]1CN([C@@H](C)CO)C(=O)c2cc(NC(=O)Nc3ccc(C(F)(F)F)cc3)ccc2O[C@@H]1CN(C)Cc1ccc2c(c1)OCO2,112*,2,-2
C[C@@H]1CN([C@@H](C)CO)C(=O)c2cccc(NC(=O)c3nc4ccccc4s3)c2O[C@@H]1CN(C)Cc1ccc(C(=O)O)cc1,15,/,0
CCc1c(C)nc(SCC(=O)Nc2ccc(C(=O)OC)cc2)[nH]c1=O,17,-3,0
Cc1[nH]c(=S)[nH]c1C12CC3CC(CC(C3)C1)C2,17,/,-1
COc1ccc(S(=O)(=O)N(C)C[C@@H]2Oc3ccc(NC(=O)Nc4ccc5c(c4)OCO5)cc3CC(=O)N([C@H](C)CO)C[C@H]2C)cc1,-12,/,/
Cn1cnnc1Sc1cc(C#N)c(C#N)cc1Sc1nncn1C,22,0,5
SMILES,NOMO-1 viab,STK33 kin inh,PD-1 reverse act
C[C@H]1CN([C@@H](C)CO)C(=O)c2cc(NS(=O)(=O)c3ccc(F)cc3)ccc2O[C@@H]1CN(C)Cc1ccc(-c2ccccc2)cc1,100*,/,0
Cc1[nH]c2ccccc2c1C(O)c1cccnc1 (stereo not given),33,/,-12
COc1c(Cl)cc(C(=O)Nc2sc3c(c2C(=O)NCc2ccco2)CCC3)cc1Cl,13,-3,-4
COC(=O)c1c(NC(=S)Nc2cccc(S(=O)(=O)N3CCOCC3)c2)sc2c1CCC2,/,1,/
N=c1ccccn1CC(O)c1ccccc1 (stereo not given),11,/,1
C[C@H](CO)N1C[C@H](C)[C@@H](CN(C)Cc2ccc(Oc3ccccc3)cc2)Oc2c(NC(=O)C3CCCCC3)cccc2C1=O,88*,/,-3
C[C@H]1CN([C@@H](C)CO)C(=O)c2cccc(NC(=O)Nc3ccc(C(F)(F)F)cc3)c2O[C@@H]1CN(C)CC1CCCCC1,82*,/,/
C[C@@H]1CN([C@H](C)CO)C(=O)Cc2cc(NC(=O)Nc3ccc(C(F)(F)F)cc3)ccc2O[C@@H]1CN(C)C(=O)Nc1ccc2c(c1)OCO2,113*,-4,-2
Cc1ccccc1-c1nnc(SCC(=O)Nc2ccc3c(c2)OCCO3)n1C,30,-3,1
C[C@@H]1CN([C@H](C)CO)C(=O)Cc2cc(NC(=O)Nc3cccc4ccccc34)ccc2O[C@H]1CN(C)Cc1ccccc1,8,3,/
C[C@@H]1CN([C@@H](C)CO)C(=O)c2cccc(NC(=O)c3ccc(-c4nccs4)cc3)c2O[C@H]1CN(C)Cc1ccc(C(=O)O)cc1,-6,/,1
c1ccc(C(c2ccccc2)N2CCN(CCCc3c[nH]c4ccccc34)CC2)cc1,116*,/,-1
COc1ccc2c(c1)CCC1C2CCC2(C)C1C[C@@H](O)C2O (stereo not given in full),4,2,/
C[C@@H]1CN([C@H](C)CO)C(=O)c2cccc(N(C)C)c2O[C@H]1CN(C)Cc1ccc(C(F)(F)F)cc1,81*,/,-7
C[C@@H]1CN([C@H](C)CO)C(=O)c2cccc(NC(=O)CCCCCC(=O)Nc3ccccc3N)c2O[C@H]1CN(C)Cc1ccncc1,8,/,2
COc1ccc(S(=O)(=O)Nc2ccc3c(c2)CC(=O)N([C@H](C)CO)C[C@@H](C)[C@H](CN(C)Cc2ccc(-c4ccccc4)cc2)O3)cc1,72,5,-3
COC(=O)C1=CN(c2cccc(C(F)(F)F)c2)C=C(C(=O)OC)C1c1ccsc1,18,/,-1
COc1ccc(OC)c(NC(=O)CNC(=O)c2ccc(Cl)cc2)c1,33,1,-1
Cc1cccc(NC(c2ccc(C)s2)c2ccc3ccc(C)nc3c2O)n1 (stereo not given),/,1,/
C[C@H](CO)N1C[C@H](C)[C@H](CN(C)Cc2ccc(C(F)(F)F)cc2)Oc2ccc(NC(=O)Nc3cccc4ccccc34)cc2CC1=O,125*,5,/
NC[C@@H]1O[C@H](c2ccccc2)Cc2c1ccc(O)c2O,112*,0,/
COc1c(O)c2c(=O)cc(OC)c3c4c(OC)cc(=O)c5c(O)c(OC)c(C[C@@H](C)OC(=O)c6ccccc6)c(c(c1C[C@@H](C)OC(=O)Oc1ccc(O)cc1)c23)c54,142*,0,-10
C[C@@H]1CN([C@@H](C)CO)C(=O)Cc2cc(NC(=O)Nc3ccc(C(F)(F)F)cc3)ccc2O[C@@H]1CN(C)S(=O)(=O)c1ccccc1,112*,4,-5
